Drawing on the supplement of paper PMC10981050, this text covers cell viability for 30 compounds.

Counter-ions that a name gives are not always drawn.

For this assay, the system named is MOLM14. In words: cell viability relative to vehicle control; higher = less cytotoxic. The settings on record: 10 µM; SRSF2 genotype: SRSF2 wt/wt. In a few lines:
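Screening covered the Selleck bioactive, kinase and epigenetic probe libraries, less identity-inconsistent compounds, on CRISPR-edited mutant clones and isogenic wild-type clones of four leukaemia lines. Cells, at 2000 per well in 50 µL medium, received a single 10 µM acoustically dispensed dose. After 48 h the supernatant was removed and CellTiter-Glo luminescence was read. Viability was analysed in Genedata Screener as percent of the on-plate vehicle control.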
`O=C(O)c1cc(=O)c2c(OCC(O)COc3cccc4oc(C(=O)O)cc(=O)c34)cccc2o1` [Disodium Cromoglycate]: the cell viability was found to be 94.4%.

In the case of `Nc1nc2c(ncn2[C@@H]2O[C@H](CO)[C@@H](O)[C@H]2O)c(=O)[nH]1` [Guanosine], the cell viability stood at 99.8%. The same measure for `CN(C/C=C/C#CC(C)(C)C)Cc1cccc2ccccc12` [Terbinafine]: 105%; for `NCC(=O)CCC(=O)O` [5-Aminolevulinic acid hydrochloride]: 105%. The same measure for `CN(C)CC(c1ccc(O)cc1)C1(O)CCCCC1` (stereo not given) [Desvenlafaxine]: 100%. Regarding `COc1cc(O)c2c(=O)cc(-c3ccc(O)c(O)c3)oc2c1` [Hydroxygenkwanin], the cell viability stood at 58.8%. Regarding `C[C@H](CC[C@@H](O[C@@H]1O[C@H](CO[C@@H]2O[C@H](CO)[C@@H](O)[C@H](O)[C@H]2O)[C@@H](O)[C@H](O)[C@H]1O[C@@H]1O[C@H](CO)[C@@H](O)[C@H](O)[C@H]1O)C(C)(C)O)[C@H]1CC[C@@]2(C)[C@@H]3CC=C4[C@@H](CC[C@H](O[C@@H]5O[C@H](CO[C@@H]6O[C@H](CO)[C@@H](O)[C@H](O)[C@H]6O)[C@@H](O)[C@H](O)[C@H]5O)C4(C)C)[C@]3(C)[C@H](O)C[C@]12C` [Mogroside V], the cell viability turned out to be 104%.

`COC(=O)c1ccc2c(c1)[nH]c1ncnc(NCCCN3CCCCC3)c12`: the cell viability came out at 15.7%. As to `O=C(CSc1nc2c(c(=O)n1-c1ccccc1)SCC2)Nc1ccc(-c2ccccc2)cn1`, the cell viability came to 96.8%. Regarding `COc1cc2c(cc1OC(C)C)[C@H](c1ccc(Cl)cc1)N(c1ccc(N(C)C[C@H]3CC[C@H](N4CCN(C)C(=O)C4)CC3)cc1)C(=O)C2`, the cell viability was 0.13%. The figure for `O=C(O)Cn1nnc(-c2cc(N3CCC(Oc4cc(F)ccc4Br)CC3)no2)n1` is 103%; for `CCCCCCCCCCCCCCCC(=O)O[C@@H]1[C@@H](O)[C@@H](O)[C@@H]([C@H](NC(=O)[C@@H]2C[C@@H](CCC)CN2C)[C@H](C)Cl)O[C@@H]1SC` [Clindamycin palmitate HCl] it is 105%; for `O=C(/C=C/c1ccccc1)OCc1ccccc1` [Benzyl cinnamate] it is 104%. The same measure for `O=S(=O)(c1ccccc1)c1cnc2c(N3CCNCC3)cccc2c1`: 100%; for `CCn1cc(C(=O)O)c(=O)c2cc(F)c(N3CCNCC3)cc21` [Norfloxacin (Norxacin)]: 91.8%; for `C[C@@H]1CC[C@@]2(OC1)O[C@H]1C[C@H]3[C@@H]4CC=C5C[C@@H](O[C@@H]6O[C@H](CO)[C@@H](O)[C@H](O)[C@H]6O[C@@H]6O[C@@H](C)[C@H](O)[C@@H](O)[C@H]6O)CC[C@]5(C)[C@H]4CC[C@]3(C)[C@@]1(O)[C@@H]2C` [Polyphyllin VI]: 0.55%. As for `Cc1ccnc(NS(=O)(=O)c2ccc(N)cc2)n1` [Sulfamerazine], the cell viability turned out to be 107%. The figure for `COC(=O)c1ccco1` [Methyl furan-2-carboxylate] is 110%. Consider `COc1cc2c(cc1O)C[C@H]1c3cc(O)c(OC)cc3CC[N+]1(C)C2` (stereo not given in full) [Phellodendrine chloride], for which the cell viability was 95.9%. Turning to `COc1cc2c(Nc3ccc(NC(=O)c4ccccc4)cc3)ncnc2cc1OCCCN1CCOCC1`, the cell viability was found to be 10.3%.

`CC(C)c1ccc(C=O)cc1` [4-Isopropylbenzaldehyde]: the cell viability was 94.9%. The figure for `C[C@]12CC[C@@H]3c4ccc(O)cc4CC[C@H]3[C@@H]1CC[C@@H]2O` [Estradiol] is 98.6%; for `CC[C@@H](CO)NCCN[C@@H](CC)CO` [Ethambutol HCl] it is 102%; for `O=C(O)C(Cc1c[nH]c2ccccc12)N1C(=O)c2ccccc2C1=O` (stereo not given) it is 99.3%. For the compound `Cc1nc(-c2cn3c(n2)-c2ccc(-c4cnn(C(C)(C)C(N)=O)c4)cc2OCC3)n(C(C)C)n1`, the cell viability was 40.1%.

Regarding `COc1cc2nccc(Oc3ccc(NC(=O)C4(C(=O)Nc5ccc(F)cc5)CC4)cc3)c2cc1OC`, the cell viability was 5.9%. Consider `O=C1c2c(O)cc(O)cc2O[C@H](c2cc(O)c(O)c(O)c2)[C@H]1O` [Dihydromyricetin (Ampeloptin)], for which the cell viability worked out at 107%. In the case of `NC(=O)/C(=C/n1cnc(-c2cc(C(F)(F)F)cc(C(F)(F)F)c2)n1)c1cncnc1`, the cell viability was 0.57%.

Regarding `O=C(c1ccccc1)c1ccc2nc(NC(=O)c3csc(C4CCN(c5ncnc6ccsc56)CC4)n3)[nH]c2c1`, the cell viability is 26.5%. With `C[C@H]1C[C@H]2[C@@H]3CCC4=CC(=O)C=C[C@]4(C)[C@H]3C(=O)C[C@]2(C)[C@@]1(O)C(=O)CO` [Betapar (Meprednisone)], the cell viability was 105%.

Broadly, the cell viability is a read-out of living cells in per cent, often relative to untreated cells.
